Measurements published in paper PMC6919601, “Identification of Plasmodium dipeptidyl aminopeptidase allosteric inhibitors by high throughput screening” (PLoS ONE, 2019).
Hit rate of the full screen: of about 110,000 compounds, about 230 (0.21%) showed an effect of 50% or more. This is one part of a sample in which strong results are shown more often than they occur.

What follows are compounds tested against DPAP1 (Plasmodium falciparum, UniProt Q8IIJ9) (assay: primary screen, percent inhibition; read by cleavage of a fluorogenic dipeptide substrate; higher = more effect of the substance).
Chain of DPAP1 (Q8IIJ9 whole entry, looked up): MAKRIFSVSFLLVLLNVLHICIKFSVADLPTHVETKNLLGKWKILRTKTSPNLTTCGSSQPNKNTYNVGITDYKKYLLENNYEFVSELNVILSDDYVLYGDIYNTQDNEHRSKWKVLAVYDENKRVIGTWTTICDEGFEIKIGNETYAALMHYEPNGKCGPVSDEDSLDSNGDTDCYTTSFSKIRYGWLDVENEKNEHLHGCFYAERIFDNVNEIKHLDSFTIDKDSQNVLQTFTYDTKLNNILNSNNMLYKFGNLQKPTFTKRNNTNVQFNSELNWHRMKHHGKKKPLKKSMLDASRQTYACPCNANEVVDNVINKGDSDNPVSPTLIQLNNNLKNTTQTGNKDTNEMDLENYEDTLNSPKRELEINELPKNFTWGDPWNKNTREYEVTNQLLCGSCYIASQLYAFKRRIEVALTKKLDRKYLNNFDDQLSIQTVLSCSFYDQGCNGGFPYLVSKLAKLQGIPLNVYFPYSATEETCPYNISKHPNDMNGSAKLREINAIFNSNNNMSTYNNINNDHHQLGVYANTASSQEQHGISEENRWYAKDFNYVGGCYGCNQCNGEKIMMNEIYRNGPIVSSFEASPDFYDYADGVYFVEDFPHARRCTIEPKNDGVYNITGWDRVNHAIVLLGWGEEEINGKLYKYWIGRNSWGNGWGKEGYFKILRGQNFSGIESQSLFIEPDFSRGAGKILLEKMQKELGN
Set-up: species or system P. falciparum D10 trophozoite lysates; single well
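Also: 30 min substrate incubation versus DMSO and 10 µM JCP410 controls.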

SMILES	% Inhibition @ 10 uM [%]
COc1ccc(CCNC(=O)CN2C(=O)c3ccccc3C2=O)cc1	1.33
CC1=C(C(=O)OC2CCCC2)C(c2ccsc2)C2=C(O)CC(c3cccs3)CC2=N1 (centres unmarked)	0.146
COc1cc(-c2nnc3sc(/C=C/c4ccco4)nn23)cc(OC)c1OC	6.01
CC(=O)Nc1ccc(NC(=O)c2cccc(Cl)c2Cl)cc1	3.74
NC(=O)C1CCN(C(=O)COCc2cc(-c3ccc4c(c3)OCO4)on2)CC1	-4.1
Cc1ccc(C2C(C#N)=C(N)SC(N)=C2C#N)o1	47.9
Cc1sc2[nH]c(=S)n(-c3ccc(Cl)cc3)c(=O)c2c1C	51.2
Cc1cccc(Cc2c(C)nc3c(C(=O)NCCc4ccccc4)cnn3c2C)c1	-16.3
CN(CC(=O)NC1CCCCCC1)S(=O)(=O)c1ccc(F)cc1	3.17
CC(C)Cc1c(C#N)c(N)nc(SCC(=O)c2ccc(-c3ccccc3)cc2)c1C#N	16.2
CCOC(=O)CSc1nc(N)c(C#N)c(CC)c1C#N	20.6
CCOC(=O)C1=C(CN2CCN(C(=O)OCC)CC2)NC(=O)NC1c1cccc(OC)c1OC (centres unmarked)	2.12
CCCCN(C)C(=O)CCNC(=O)Cn1ccc2ccccc2c1=O	7.85
COc1ccc(-c2ccc(C(=O)N3CCOCC3)cc2)cc1	85.3
CCn1c(=S)[nH]c2sc3c(c2c1=O)CCCC3	42.2
CCOc1ccc(C2c3c(oc4ccccc4c3=O)C(=O)N2c2nc(C)c(C(=O)OC)s2)cc1 (centres unmarked)	70.8
Cc1cccc(CN2CCCC(O)C2)c1 (centres unmarked)	-0.828
CN(C)CCN(C)C1CCN(Cc2ccccc2)CC1	0.162
Cc1cc(C)c2c(=O)n(CC(=O)NCc3ccccc3Cl)sc2n1	83.7
CNC(=S)N(CCc1c(C)[nH]c2ccc(Cl)cc12)Cc1ccccn1	-4.14
CC(C)(C)c1cc(-c2ccco2)c(C#N)c(S)n1	20.6
COc1cc(C2CC(=O)N3CN(Cc4ccccc4)CSC3=C2C#N)cc(Br)c1O (centres unmarked)	57

SMILES	% Inhibition @ 10 uM [%]
O=C(NCc1ccco1)c1ccc(CN2CC(=O)N3CCCCC3C2=O)cc1 (centres unmarked)	3.7
CSCCCN(C)CCc1ccccn1	-7.56
Cc1ccc(S(=O)(=O)c2cc3c(=O)n4ccccc4nc3n(C)c2=N)cc1	57.9
O=c1[nH]c(=S)[nH]c2sc3c(c12)CCC1(CCCCC1)C3	5.93
COc1ccc2nc(Cl)c(C3CC(c4ccc(Cl)cc4)=NN3C(C)=O)cc2c1 (centres unmarked)	4.18
Cc1ccc2[nH]c(SCC(=O)Nc3ccc(Cl)cc3)nc2c1	5.24
COc1cc(C2=N/C(=C\c3ccc(SC)cc3)C(=O)O2)cc(OC)c1OC	-20.1
CCC(C(=O)Nc1nc2nc(C)cc(O)n2n1)c1ccccc1 (centres unmarked)	0.401
O=C(NCC1CCCO1)c1noc2c1CSc1ccccc1-2 (centres unmarked)	19.3
O=C1N=C(N2CCN(Cc3ccccc3)CC2)S/C1=C\c1cccc(O)c1	51
Cc1ccc(NS(=O)(=O)c2ccc(NC(=O)COc3ccccc3)cc2)c(C)c1	-4.7
COc1ccccc1CNC(=O)Nc1noc2c1COc1ccccc1-2	-0.539
Cc1nnc(NC(=O)CSc2nnc(CNC(=O)c3cccs3)o2)s1	-3.39
CC1(C)CC2=NC3=C(C(=O)CC(C)(C)C3)C(c3cc(Cl)c(O)c(Cl)c3)C2=C(O)C1 (centres unmarked)	13.2
Cc1cc(C)c2c(n1)sc1c(=O)oc(C)nc12	-0.13
COc1ccc2cc3cc(C(=O)N(C)Cc4ccccc4)sc3nc2c1	0.402
N#Cc1c2c(c(S)sc1=N)CCCC2	59.6
O=C(NC1CCCC1)N(Cc1ccc2c(c1)OCO2)C1CCN(Cc2ccccc2)CC1	-1.41
COC(=O)c1sc2nc(-c3ccccc3)cc(-c3ccc(OC)cc3)c2c1N	2.79
CC1(C)Cc2c(sc3[nH]c(=S)[nH]c(=S)c23)CO1	15
C=CCOc1ccc(C(=O)C2=C(O)C(=O)N(c3ccccn3)C2c2ccc(F)cc2)cc1 (centres unmarked)	2.86
COCCCNC(=O)c1noc2c1COc1ccccc1-2	84.2

SMILES	% Inhibition @ 10 uM [%]
C=CCc1cc(/C=C2/NC(=O)N(Cc3ccccc3F)C2=O)cc(OC)c1O	-2.63
CCc1cc2c(=O)n(-c3ccc(Cl)cc3)c(=S)[nH]c2s1	21.1
CCOc1ccc(-c2cc(C)n3nc(C(=O)NCc4ccco4)cc3n2)cc1	0.221
CN(CCNC(=O)c1noc2c1COc1ccccc1-2)C1CCCCC1	2.73
Cn1cc(CC(=O)NCc2ccc(F)cc2)c2ccccc21	-4.76
Cc1ccc2nc3c(cc(C(=O)NCC4CCCO4)c(=N)n3CCc3ccccc3)c(=O)n2c1 (centres unmarked)	0.279
COCCN1C(=O)c2ccccc2C(C(=O)Nc2ccc(Cl)cn2)C1c1cccs1 (centres unmarked)	4.33
C(=C\c1ccccc1)/CN1CCN(C2CCN(Cc3ccccc3)CC2)CC1	1.88
COc1cc(C)c2c(=O)c(Oc3ccccc3)c(C(F)(F)F)oc2c1	-5.69
CCc1c(O)n(-c2ccccc2)c(=S)[nH]c1=O	0.526
CCOc1ccc2c(=O)c(Oc3ccccc3)c(C(F)(F)F)oc2c1	-4.21
COc1ccc(S(=O)(=O)N2CCSC2c2ccccc2Cl)cc1 (centres unmarked)	68.6
Cn1nc(C(=O)NCc2ccc3c(c2)OCO3)c2c1-c1ccccc1SC2	86.5
Cc1nn(C)c2c1c(-c1ccccc1)cc(=O)n2Cc1cccc(F)c1	2.65
CCOc1cc(C2CC(=O)N3CN(Cc4ccccc4)CSC3=C2C#N)ccc1O (centres unmarked)	19.8
CC1CCN(C(=O)CCN2C(=O)c3ccccc3C2=O)CC1	2.06
COc1ccc(OC)c(-n2cc(-c3ccccc3)nc2SC)c1	4.49
CCCCCCSc1nnc2c(n1)[nH]c1ccccc12	-2.35
CCOc1ccc2c3c(c(=O)oc2c1)CCC3	-3.38
COc1ccc(Cl)cc1N(CC(=O)Nc1ccc(C(C)C)cc1)S(C)(=O)=O	0.324
COc1cc2c(NCc3ccccc3)cc(O)c(CC(=O)Nc3ccccc3)c2cc1OC	66.3
Cc1cc(C)c2c(n1)SCC(=O)N2CC(=O)NCc1cccc(Cl)c1	-6.01

SMILES	% Inhibition @ 10 uM [%]
N#CC1=C2SCN(C3CCCC3)CN2C(=O)CC1c1cccs1 (centres unmarked)	48.2
Oc1cc(-c2ccccc2)nc2nc(Cc3ccccc3)nn12	0.795
COc1ccc2nc3sc(C(=O)NCCCN4CCCC4=O)cc3cc2c1	84.6
CCOc1ccc(C2C(C#N)=C(N)SC(N)=C2C#N)cc1OC	57.7
CC1CCCCC1NC(=O)c1cnn2c(C(F)(F)F)cc(-c3cccs3)nc12 (centres unmarked)	4.36
C/N=C1/S/C(=C\c2ccc(N3Cc4ccccc4C3)cc2)C(=O)N1C	-5.19
COC(=O)/C(C#N)=C/c1ccc(C)o1	-0.256
Cn1c(S)nc2c(=O)oc3ccccc3c21	56.8
N#CC1=C(S)NC(=O)C(C#N)C12CCCCC2 (centres unmarked)	57.8
Cn1cc(CCC(=O)NCc2ccccn2)c2ccccc21	3.28
CCOC(=O)N1CCC(NS(=O)(=O)c2c(C)nc3scc(C)n3c2=O)CC1	-8.17
O=C(c1ccccn1)c1conc1C(=O)c1ccc(Br)cc1	3.72
COCCCNC(=O)Cc1coc2ccc3ccccc3c12	2.01
COc1ccccc1CC(=N)NOC(=O)c1ccccc1OC	5.37
Cc1cccc(CCNC(=O)c2cc3c(s2)-c2ccccc2OC3)c1	-4.85
COCCNC(=O)CCNS(=O)(=O)c1ccc(C)cc1	-0.256
COc1ccc(C2=NN3C(C2)c2cc(Cl)ccc2OC3(C)C)cc1 (centres unmarked)	50.9
CCCCCc1nc(N)c(C#N)c(-c2ccccc2)c1CCCC	-5.9
COc1ccc(Br)cc1CNC(=O)c1ccc2c(c1)ncn2C1CCCC1	3.66
N#CCNC(=O)[C@H](CC1CCCCC1)NC(=O)c1sccc1Br	1.35
COc1ccc(-c2cc(-c3ccccc3)nc(S)c2C#N)cc1	43.3
NC(=O)C1CCCN(C2CCc3ccccc3C2)C1 (centres unmarked)	-1.5

SMILES	% Inhibition @ 10 uM [%]
COc1cc(NS(=O)(=O)c2ccc(N3C(=O)c4ccccc4C3=O)cc2)nc(OC)n1	-1.96
CC(C)(C)c1ccc(C(CC(=O)O)NS(=O)(=O)Cc2ccccc2)cc1 (centres unmarked)	2.72
COc1ccc(C2=NN3C(C2)c2cc(OC)ccc2OC3(C)C)cc1 (centres unmarked)	43.8
O=C(O)c1cc2n(n1)C(C(F)(F)F)CC(c1ccccc1)N2 (centres unmarked)	-1.32
NC(=O)c1c(NC(=O)C2CC2)sc2c1CCCCC2	50.4
COc1ccc(Br)cc1C1CC(=O)N2CN(C)CSC2=C1C#N (centres unmarked)	58.8
Cc1nsc2ccc3ccccc3c12	3.36
CS(=O)(=O)c1sc2nc(-c3ccc(Br)cc3)cc(-c3ccccc3)c2c1N	-1.93
CC(C)Cc1c(C#N)c(S)nc2c1CCCC2	90.5
CCS(=O)CCSc1nc(-c2cccs2)cc(-c2ccccc2)c1C#N (centres unmarked)	7.76
N#Cc1c(S)nc2c(c1/C=C/c1ccccc1)CCC2	17.3
Cc1nc(NC(=O)COc2ccc(C(C)(C)C)cc2)ccc1Br	-7.81
COc1cccc(CN(C(=O)c2cc3ccccc3oc2=O)C2CCS(=O)(=O)C2)c1 (centres unmarked)	0.366
O=C1C(Nc2cccc(Br)c2)=C(N2CCCCC2)C(=O)c2ccccc21	1.84
O=C1CC(c2nc(-c3ccccc3)cs2)C2(CCCCC2)O1 (centres unmarked)	4.08
NC(=O)c1c(NC(=O)COc2ccc(Cl)cc2)sc2c1CCCCCC2	-4.33
Cc1ccc(CNC(=O)c2noc3c2COc2ccccc2-3)cc1	72.8
CN1CCN(C(=O)Cn2ncc3c4ccccc4n(C)c3c2=O)CC1	1.41
COc1ccccc1C(=O)Nc1cccc(F)c1	-5.29
